Shown are actives, neighbours in structure and some others; about 0.64% of the full set was active somewhere.
AI-2 QS modul = modulators of Vibrio harveyi AI-2 quorum sensing system; 0.4% of 300,000 active; Vibrio harveyi JMH597 AI-2 luminescence/OD600 ratio, 9 h; stronger effect = lower value; strain lacks LuxN and CqsS sensors; 0 = neutral-control median; activity change, % at 7.5 µM; in the data active means activity change below about -75%, passing the limit was not always enough;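 further: luminescence divided by OD600 gain over 9 h not by final OD600 alone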
ERp5 block = inhibitors of human ERp5. Q15084. ERp5 insulin aggregation, absorbance 650 nm, 90 min. inhibition, % at 9.99 µM. 0.05% of 350,000 active. AID 651711;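 active means mean replicate inhibition above about 25%, with every replicate also reaching it, limit read from the data, passing the limit was not always enough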
Target sequence (Q15084 whole entry, looked up): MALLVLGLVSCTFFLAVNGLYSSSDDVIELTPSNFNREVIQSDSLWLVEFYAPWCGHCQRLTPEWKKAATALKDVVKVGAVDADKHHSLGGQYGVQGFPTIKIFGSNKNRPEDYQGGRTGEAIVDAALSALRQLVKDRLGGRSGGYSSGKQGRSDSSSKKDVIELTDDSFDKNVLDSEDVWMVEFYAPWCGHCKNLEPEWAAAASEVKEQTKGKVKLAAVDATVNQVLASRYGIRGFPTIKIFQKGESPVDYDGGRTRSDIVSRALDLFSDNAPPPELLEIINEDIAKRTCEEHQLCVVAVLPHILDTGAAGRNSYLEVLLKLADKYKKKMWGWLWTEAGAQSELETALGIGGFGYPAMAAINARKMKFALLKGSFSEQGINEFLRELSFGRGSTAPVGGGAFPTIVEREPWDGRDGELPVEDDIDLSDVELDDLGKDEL
PDI inh = PDI (human) enzyme inhibition; AID 588391; PDI insulin aggregation turbidity, A650, 90 min; P07237; inhibition, % at 10 µM; 0.052% of 350,000 active;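 active means mean inhibition across replicates of 30% or more, whatever share of single replicates reach that level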
PvdQ inh = blocks Pseudomonas aeruginosa PvdQ acylase activity; inhibition, % at 10 µM; 0.063% of 340,000 active; AID 488965; purified PvdQ acylase, fluorescence plate reader; in the data active means inhibition above about 30%, passing the limit was not always enough;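 further: 0% = vehicle neutral wells and 100% = reference inhibitor wells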
Vif imaging = HIV Vif inhibition | HEK293T cells, Vif self-association by quenched fluorescence, imaging, 24 h | inhibition, % at 7.49 µM | 0.35% of 340,000 active; in the data active means inhibition above about 50%, passing the limit was not always enough
* hit, by the source's call.

For CCC(=O)Nc1ccc2c(c1)C(=O)N(C)C[C@H](OC)[C@@H](C)CN(CCC(F)(F)F)[C@@H](C)CO2 the results were ERp5 block -4.5.
CNC[C@H]1Oc2cc(C#CC3(O)CCCC3)ccc2S(=O)(=O)N([C@@H](C)CO)C[C@H]1C was read as ERp5 block 10.3.
`CN(C)CCCCCCNC(=O)[C@@H]1C[C@@H]2C(=O)NCC(=O)N2[C@@H]1c1cccc(OCCO)c1` gave ERp5 block 0.6.
Cc1nnc2ccc(-c3cccc(NS(=O)(=O)c4cc(F)ccc4F)c3)nn12 was read as AI-2 QS modul 4.6, ERp5 block -2.4, PDI inh -14.8, PvdQ inh 5.3 and Vif imaging 70.7*.
O=C(NCC[C@H]1CC[C@@H](NS(=O)(=O)c2cccc(F)c2)[C@H](CO)O1)C1CCC1 was read as ERp5 block -7.7.
`CCc1cc(OCCCCNCc2ccccc2)ccc1Cl` gave AI-2 QS modul 30.2, PDI inh 54.2*, PvdQ inh -9.0 and Vif imaging -2.7.
CCN1CCN(c2ccc(NC(=O)c3ccc([N+](=O)[O-])o3)cc2Cl)CC1 was read as AI-2 QS modul 62.1, ERp5 block 4.9, PDI inh -3.8, PvdQ inh -4.0 and Vif imaging 30.7.
O=C(NNc1nc2ccccc2s1)c1ccc(F)cc1 was read as AI-2 QS modul -77.1*, ERp5 block 0.4, PDI inh 4.2, PvdQ inh -7.8 and Vif imaging 8.8.
For C[C@@H]1CN([C@H](C)CO)C(=O)c2cc(C#CC3CCCC3)cnc2O[C@H]1CN(C)C(=O)Cc1ccccn1 the results were ERp5 block 0.1.
For Cc1cc(C)nc(N(C#N)Cc2ccccc2)n1 the results were AI-2 QS modul 26.5, PDI inh -1.0 and PvdQ inh 38.1*.
For CCCNC(=O)C[C@@H]1CC[C@@H]2[C@H](COc3ccc(NC(=O)NCC)cc3C(=O)N2C)O1 the results were ERp5 block 5.1.
CC(C)NC(=O)N(C)C[C@H]1Oc2ccc(NC(=O)Nc3ccc(C(F)(F)F)cc3)cc2C(=O)N([C@H](C)CO)C[C@H]1C was read as ERp5 block -3.9.
`N#Cc1c(-c2cccs2)cc(-c2cccs2)[nH]c1=O` gave ERp5 block 1.7, PDI inh -7.5, PvdQ inh -17.0 and Vif imaging 51.0*.
N#Cc1cn(Cc2ccccc2)c2ccccc12 was read as AI-2 QS modul -24.3, PDI inh -0.8, PvdQ inh 34.9* and Vif imaging 10.8.
O=C(C1CCCCC1)N1C[C@@H]2[C@H](c3ccccc31)[C@H](CO)N2C(=O)Cc1ccccn1 was read as ERp5 block 3.9.
Screening COC(=O)c1ccc(OC(=O)c2cccs2)cc1 returned AI-2 QS modul 12.8, ERp5 block -3.7, PDI inh -2.6, PvdQ inh 55.0* and Vif imaging 1.7.
For COCC(=O)N1C[C@@H]2[C@H](c3ccccc31)[C@@H](CO)N2C(=O)C1CCCCC1 the results were ERp5 block -4.0.
For COc1ccc(S(=O)(=O)NCC(c2ccc(F)cc2)N2CCOCC2)cc1Br (stereo not given) the results were ERp5 block -1.1, PDI inh 30.5*, PvdQ inh 10.8 and Vif imaging 21.2.
For Cc1cccc(NC(=O)c2ccc([N+](=O)[O-])o2)n1 the results were AI-2 QS modul -88.9*, PDI inh 10.9, PvdQ inh 9.4 and Vif imaging 14.1.
`O=C(C[C@@H]1CC[C@@H](NC(=O)C2CCOCC2)[C@@H](CO)O1)NCc1ccccc1Cl` gave ERp5 block -1.4.
C[C@H]1CN([C@@H](C)CO)C(=O)Cc2cc(N(C)C)ccc2O[C@@H]1CN(C)S(=O)(=O)c1ccccc1 was read as ERp5 block -3.2.
`OC[C@H]1O[C@@H](n2cnc3c(NCc4ccco4)ncnc32)[C@H](O)[C@@H]1O` gave ERp5 block 3.0, PDI inh 4.0, PvdQ inh -3.5 and Vif imaging 6.0.
`Cc1c(C(=O)NCc2ccccn2)oc2ccc(S(=O)(=O)N3CCOCC3)cc12` gave AI-2 QS modul 11.4, PDI inh 2.9, PvdQ inh 2.4 and Vif imaging 86.4*.
For CN1CCN(C2=C(Cl)C(=O)c3ccccc3C2=O)CC1 the results were ERp5 block -0.5, PDI inh 40.8*, PvdQ inh -11.0 and Vif imaging -2.2.
COc1cc(C(=O)NCC(=O)NCCN2C(=O)S/C(=C\c3ccccc3Cl)C2=O)cc(OC)c1OC was read as AI-2 QS modul 34.0, ERp5 block -4.2, PDI inh 4.3, PvdQ inh -14.1 and Vif imaging -2.2.
`C[C@H]1CN([C@@H](C)CO)C(=O)c2cc(-c3cccc(C#N)c3)cnc2O[C@@H]1CN(C)Cc1cncnc1` gave ERp5 block 33.8*.
`Cc1ccc(S(=O)(=O)Nc2c(C)nc3nc(C)[nH]n3c2=O)c(C)c1` gave ERp5 block 4.8, PDI inh 4.3, PvdQ inh 1.8 and Vif imaging 63.8*.
Screening CNC[C@@H]1Oc2ncc(C#CC3(O)CCCC3)cc2C(=O)N([C@H](C)CO)C[C@@H]1C returned ERp5 block -2.3.
O=C(CN1C(=O)NC(c2ccccc2)(c2ccccc2)C1=O)Nc1ccc2[nH]c(=O)[nH]c2c1 was read as AI-2 QS modul 27.3, ERp5 block -2.5, PDI inh 2.8, PvdQ inh 3.9 and Vif imaging 7.3.
Screening C[C@@H]1CCCCO[C@H](CN(C)C(=O)NC2CCCCC2)[C@@H](C)CN([C@H](C)CO)C(=O)c2cc(NC(=O)Nc3ccc4c(c3)OCO4)ccc2O1 returned ERp5 block -7.8.
O=C(c1ccc2c(c1)OCO2)N(CC1CCCO1)C1(C(=O)NC2CCCC2)CCCCC1 (stereo not given) was read as AI-2 QS modul 9.7, PDI inh 6.7, PvdQ inh -14.1 and Vif imaging 69.5*.
Screening CCOC(=O)c1c(CN2CCN(CCO)CC2)n(-c2ccccc2)c2cc(Br)c(O)cc12 returned AI-2 QS modul 23.8, ERp5 block -3.9, PDI inh 58.3*, PvdQ inh -12.4 and Vif imaging 3.3.
Screening S=C(NCc1ccco1)Nc1cc(-c2ccccc2)[nH]n1 returned AI-2 QS modul -81.5*, ERp5 block -3.9, PDI inh 2.1, PvdQ inh -10.5 and Vif imaging -4.3.
CCOC(=O)C1CCN(c2c(NCCCN(C)C3CCCCC3)c(=O)c2=O)CC1 was read as AI-2 QS modul 1.6, ERp5 block -1.0, PDI inh 34.3* and PvdQ inh -1.7.
Cc1nnc2ccc(-c3cccc(NS(=O)(=O)c4ccccc4[N+](=O)[O-])c3)nn12 was read as AI-2 QS modul 23.1, ERp5 block -6.4, PDI inh -4.4, PvdQ inh -9.7 and Vif imaging inconclusive.

High-throughput results (PubChem)
